# Experiments:
# Test in all cases: PBM binding z-score (relative to random genomic background probes); higher = stronger binding; sequences stand for … in GC…GCGATTGACAGCGTAGAATGAAGG
# [1] = tested on: FXR:RXRa (NR concentration 270 nM, RXRa partner concentration 90 nM)
# In short: (§1)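 Custom Agilent 4×180K protein-binding microarrays carried double-stranded probes, each with a 34-nt variable region. These regions held direct-repeat seeds, single-nucleotide variants, half-site ablations and random human genomic background sequences. Ligand-free nuclear receptor dimers were incubated on the arrays for 1 h, antibodies against each partner (one per run) detected binding, and scanned fluorescence was regression-normalized. Binding z-scores take the random background probes as reference.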
# [2] = tested on: LXRa:RXRa (NR concentration 270 nM, RXRa partner concentration 90 nM)
# In short: as §1
# [3] = tested on: LXRa homodimer (NR concentration 270 nM)
# In short: as §1
# [4] = tested on: LXRb:RXRa (NR concentration 270 nM, RXRa partner concentration 90 nM)
# In short: as §1
# [5] = tested on: LXRb homodimer (NR concentration 270 nM)
# In short: as §1
# [6] = tested on: PPARa:RXRa (NR concentration 270 nM, RXRa partner concentration 90 nM)
# In short: as §1
# [7] = tested on: PPARg:RXRa (NR concentration 180 nM, RXRa partner concentration 90 nM)
# In short: as §1
# [8] = tested on: PPARg:RXRa 270nM:90nM, anti-RXR (NR concentration 270 nM, RXRa partner concentration 90 nM)
# In short: as §1
# [9] = tested on: PPARg:RXRa 30nM:10nM, anti-RXR (NR concentration 30 nM, RXRa partner concentration 10 nM)
# In short: as §1
# [10] = tested on: PPARg:RXRa 90nM:30nM, anti-RXR (NR concentration 90 nM, RXRa partner concentration 30 nM)
# In short: as §1
sequence,measurement,setting,value
CCTCGGAGTACAACAGGAGGTCAGAGCTGCCAGA,PBM binding z-score,[1],0.85
same,PBM binding z-score,[2],1.93
same,PBM binding z-score,[3],1.79
same,PBM binding z-score,[4],1.35
same,PBM binding z-score,[5],-0.438
same,PBM binding z-score,[6],1.92
same,PBM binding z-score,[7],0.371
same,PBM binding z-score,[8],0.479
same,PBM binding z-score,[9],-0.324
same,PBM binding z-score,[10],-0.0827
CAAACTAGGTCACAGAGGTCAAAATCCGTGCGTA,PBM binding z-score,[1],7.3
same,PBM binding z-score,[2],6.21
same,PBM binding z-score,[3],6.61
same,PBM binding z-score,[4],6.41
same,PBM binding z-score,[5],2.18
same,PBM binding z-score,[6],6.58
same,PBM binding z-score,[7],10
same,PBM binding z-score,[8],7.86
same,PBM binding z-score,[9],6.44
same,PBM binding z-score,[10],7.9
GCGACTGGGGCATCAGCAGGTTACCTTAACTTAA,PBM binding z-score,[1],-0.0462
same,PBM binding z-score,[2],-0.17
same,PBM binding z-score,[3],-0.509
same,PBM binding z-score,[4],0.761
same,PBM binding z-score,[5],-0.96
same,PBM binding z-score,[6],1.16
same,PBM binding z-score,[7],0.496
same,PBM binding z-score,[8],0.878
same,PBM binding z-score,[9],-0.313
same,PBM binding z-score,[10],0.578
TCTAGTTGGTCACAGGTCACACACTCGAAATGCG,PBM binding z-score,[1],2.89
same,PBM binding z-score,[2],2.92
same,PBM binding z-score,[3],1.82
same,PBM binding z-score,[4],3.13
same,PBM binding z-score,[5],0.99
same,PBM binding z-score,[6],4.37
same,PBM binding z-score,[7],7.08
same,PBM binding z-score,[8],6.5
same,PBM binding z-score,[9],6.07
same,PBM binding z-score,[10],7.04
CCTACTTGGCCAAAAAGGTCATTGATGCCGATAA,PBM binding z-score,[1],4.39
same,PBM binding z-score,[2],4.79
same,PBM binding z-score,[3],3.93
same,PBM binding z-score,[4],4.61
same,PBM binding z-score,[5],1.27
same,PBM binding z-score,[6],4.7
same,PBM binding z-score,[7],1.74
same,PBM binding z-score,[8],3.04
same,PBM binding z-score,[9],0.755
same,PBM binding z-score,[10],1.87
TGACAAAGTTCAAAGGTAACGTAAGTATCCACAC,PBM binding z-score,[1],6.96
same,PBM binding z-score,[2],6.05
same,PBM binding z-score,[3],3.28
same,PBM binding z-score,[4],4.68
same,PBM binding z-score,[5],1.41
same,PBM binding z-score,[6],5.69
same,PBM binding z-score,[7],6.2
same,PBM binding z-score,[8],6.28
same,PBM binding z-score,[9],2.97
same,PBM binding z-score,[10],5.43
GGAACGAGGGCAAAGTTGATAGCTTCTGTCGACG,PBM binding z-score,[1],1.24
same,PBM binding z-score,[2],0.709
same,PBM binding z-score,[3],-0.752
same,PBM binding z-score,[4],0.608
same,PBM binding z-score,[5],-0.484
same,PBM binding z-score,[6],3.85
same,PBM binding z-score,[7],6.78
same,PBM binding z-score,[8],6.83
same,PBM binding z-score,[9],5.74
same,PBM binding z-score,[10],7.17
TAACCTAGGTCATTCAGGGGCCAGTATAGAAAGC,PBM binding z-score,[1],5.52
same,PBM binding z-score,[2],5.3
same,PBM binding z-score,[3],3.1
same,PBM binding z-score,[4],3.98
same,PBM binding z-score,[5],2.09
same,PBM binding z-score,[6],4.46
same,PBM binding z-score,[7],3.45
same,PBM binding z-score,[8],4.12
same,PBM binding z-score,[9],1.61
same,PBM binding z-score,[10],3.03
CGAACTAGGTCATTGACAGGACAGAGAATAGTAA,PBM binding z-score,[1],4.59
same,PBM binding z-score,[2],3.18
same,PBM binding z-score,[3],0.538
same,PBM binding z-score,[4],1.92
same,PBM binding z-score,[5],0.12
same,PBM binding z-score,[6],4.71
same,PBM binding z-score,[7],7.41
same,PBM binding z-score,[8],6.39
same,PBM binding z-score,[9],3.83
same,PBM binding z-score,[10],6.06
CCGACTGGGGCAGAAAGGTTACAATACCATCCGG,PBM binding z-score,[1],0.452
same,PBM binding z-score,[2],0.428
same,PBM binding z-score,[3],-0.0734
same,PBM binding z-score,[4],1.17
same,PBM binding z-score,[5],-0.707
same,PBM binding z-score,[6],2.02
same,PBM binding z-score,[7],1.77
same,PBM binding z-score,[8],2.68
same,PBM binding z-score,[9],0.821
same,PBM binding z-score,[10],2.01
CCTAGTTGGTCAGCAGGTCACACACCGGATATGA,PBM binding z-score,[1],1.89
same,PBM binding z-score,[2],1.8
same,PBM binding z-score,[3],1.16
same,PBM binding z-score,[4],2
same,PBM binding z-score,[5],0.372
same,PBM binding z-score,[6],2.85
same,PBM binding z-score,[7],2.27
same,PBM binding z-score,[8],2.51
same,PBM binding z-score,[9],0.854
same,PBM binding z-score,[10],1.83
TCTAGTTGGTCAAAGTTCACACACTCGAAATGCG,PBM binding z-score,[1],3.96
same,PBM binding z-score,[2],4.54
same,PBM binding z-score,[3],4.63
same,PBM binding z-score,[4],3.66
same,PBM binding z-score,[5],1.36
same,PBM binding z-score,[6],5.5
same,PBM binding z-score,[7],9.83
same,PBM binding z-score,[8],9.2
same,PBM binding z-score,[9],8.79
same,PBM binding z-score,[10],9.75
CCTCGGAGGACAACAGGAGGTCCGAGCTGCCAGA,PBM binding z-score,[1],-0.13
same,PBM binding z-score,[2],-0.509
same,PBM binding z-score,[3],-0.575
same,PBM binding z-score,[4],-1.1
same,PBM binding z-score,[5],-0.867
same,PBM binding z-score,[6],-0.795
same,PBM binding z-score,[7],-0.182
same,PBM binding z-score,[8],-0.921
same,PBM binding z-score,[9],-0.862
same,PBM binding z-score,[10],-0.99
CCTACTGGGCCATCAGGTCATTGAGATCAACGTT,PBM binding z-score,[1],1.65
same,PBM binding z-score,[2],1.44
same,PBM binding z-score,[3],1.22
same,PBM binding z-score,[4],1.45
same,PBM binding z-score,[5],-0.336
same,PBM binding z-score,[6],2.93
same,PBM binding z-score,[7],3.04
same,PBM binding z-score,[8],3.58
same,PBM binding z-score,[9],1.41
same,PBM binding z-score,[10],3.12
TCATATAGGTAAATGTTAGGTGAAAGTCCGATCT,PBM binding z-score,[1],1.64
same,PBM binding z-score,[2],1.44
same,PBM binding z-score,[3],0.543
same,PBM binding z-score,[4],1.22
same,PBM binding z-score,[5],0.304
same,PBM binding z-score,[6],1.64
same,PBM binding z-score,[7],1.04
same,PBM binding z-score,[8],2.53
same,PBM binding z-score,[9],4.07
same,PBM binding z-score,[10],3.22
CCTACTGGGCCAAGGTCAATGATCAGTCAAAGCA,PBM binding z-score,[1],2.52
same,PBM binding z-score,[2],2.33
same,PBM binding z-score,[3],0.441
same,PBM binding z-score,[4],2.32
same,PBM binding z-score,[5],-0.518
same,PBM binding z-score,[6],3.85
same,PBM binding z-score,[7],4.03
same,PBM binding z-score,[8],4.33
same,PBM binding z-score,[9],2.07
same,PBM binding z-score,[10],3.39
ACTATTAGTTGAGACGAGGACAACCGATAGGTTG,PBM binding z-score,[1],0.431
same,PBM binding z-score,[2],0.148
same,PBM binding z-score,[3],0.167
same,PBM binding z-score,[4],-0.324
same,PBM binding z-score,[5],0.49
same,PBM binding z-score,[6],-0.169
same,PBM binding z-score,[7],0.659
same,PBM binding z-score,[8],-0.132
same,PBM binding z-score,[9],0.0741
same,PBM binding z-score,[10],0.0272
CCTCGGAGGACAACAGGAGGTCACAGCTGCCAGA,PBM binding z-score,[1],2.75
same,PBM binding z-score,[2],3.93
same,PBM binding z-score,[3],3.82
same,PBM binding z-score,[4],2.82
same,PBM binding z-score,[5],-0.268
same,PBM binding z-score,[6],3.42
same,PBM binding z-score,[7],1.76
same,PBM binding z-score,[8],2
same,PBM binding z-score,[9],-0.188
same,PBM binding z-score,[10],1.1
CGGCCAAGGTCATAGGAGGTCAGTGAAGACAGAT,PBM binding z-score,[1],7.73
same,PBM binding z-score,[2],7.58
same,PBM binding z-score,[3],4.26
same,PBM binding z-score,[4],6.03
same,PBM binding z-score,[5],0.344
same,PBM binding z-score,[6],5.82
same,PBM binding z-score,[7],5.92
same,PBM binding z-score,[8],5.6
same,PBM binding z-score,[9],2.38
same,PBM binding z-score,[10],4.77
TCTATTTGGTCAAAGGTCACACACTCGAAATGCG,PBM binding z-score,[1],6.32
same,PBM binding z-score,[2],5.68
same,PBM binding z-score,[3],4.22
same,PBM binding z-score,[4],5.83
same,PBM binding z-score,[5],3.24
same,PBM binding z-score,[6],6.7
same,PBM binding z-score,[7],10.6
same,PBM binding z-score,[8],9.27
same,PBM binding z-score,[9],9.35
same,PBM binding z-score,[10],10.1
CGTCAAGGTTCAAGGTAACGTAACAGAAAGCAGC,PBM binding z-score,[1],4.59
same,PBM binding z-score,[2],3.3
same,PBM binding z-score,[3],0.601
same,PBM binding z-score,[4],2.06
same,PBM binding z-score,[5],-0.166
same,PBM binding z-score,[6],3.56
same,PBM binding z-score,[7],2.25
same,PBM binding z-score,[8],2.63
same,PBM binding z-score,[9],0.331
same,PBM binding z-score,[10],1.55
TAGCCTATGTCATGGGCCAGTATACCACGCGAAC,PBM binding z-score,[1],-0.15
same,PBM binding z-score,[2],-0.356
same,PBM binding z-score,[3],-0.253
same,PBM binding z-score,[4],-0.589
same,PBM binding z-score,[5],-0.827
same,PBM binding z-score,[6],-0.267
same,PBM binding z-score,[7],0.56
same,PBM binding z-score,[8],-0.0658
same,PBM binding z-score,[9],-0.369
same,PBM binding z-score,[10],-0.213
CGTCAATGTTCAAGGTAACGTAACAGAAAGCAGC,PBM binding z-score,[1],-0.00254
same,PBM binding z-score,[2],-0.129
same,PBM binding z-score,[3],-0.233
same,PBM binding z-score,[4],0.0792
same,PBM binding z-score,[5],0.0791
same,PBM binding z-score,[6],-0.0522
same,PBM binding z-score,[7],0.532
same,PBM binding z-score,[8],0.03
same,PBM binding z-score,[9],0.263
same,PBM binding z-score,[10],0.00705

# Source: the supplement of paper PMC6555819
